{"source": "the supplement of paper PMC12282887", "test_in_all_cases": "promoter activity interaction Z-score (Lux/OD deviation from empty-vector control); higher = stronger promoter induction by the compound", "key": {"[1]": {"test_system": "E. coli BW25113 acrABp lux reporter", "outline": "(§1)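 At 37°C, E. coli BW25113 reporter cultures in 40 µl LB Lennox in 384-well plates were read for OD600 and luminescence every 30 min for 12 h. Windows were 0–8 h for wild type and 1–9 h for deletion strains, and wells under 10% of the median growth value were removed. The score is the Z-transformed residual of growth-normalised luminescence against a control fit.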"}, "[2]": {"test_system": "E. coli BW25113 micFp lux reporter", "outline": "as §1"}, "[3]": {"test_system": "E. coli BW25113 ompFp lux reporter", "outline": "as §1"}, "[4]": {"test_system": "E. coli BW25113 robp lux reporter", "outline": "as §1"}, "[5]": {"test_system": "E. coli BW25113 soxSp lux reporter", "outline": "as §1"}, "[6]": {"test_system": "E. coli BW25113 tolCp lux reporter", "outline": "as §1"}, "[7]": {"conditions": "22.5 µg/ml, genetic background: wild type"}, "[8]": {"conditions": "22.5 µg/ml, genetic background: ΔmarA"}, "[9]": {"conditions": "22.5 µg/ml, genetic background: Δrob"}, "[10]": {"conditions": "22.5 µg/ml, genetic background: ΔsoxS"}, "[11]": {"conditions": "45 µg/ml, genetic background: wild type"}, "[12]": {"conditions": "45 µg/ml, genetic background: ΔmarA"}, "[13]": {"conditions": "45 µg/ml, genetic background: Δrob"}, "[14]": {"conditions": "45 µg/ml, genetic background: ΔsoxS"}, "[15]": {"conditions": "90.1 µg/ml, genetic background: wild type"}, "[16]": {"conditions": "90.1 µg/ml, genetic background: ΔmarA"}, "[17]": {"conditions": "90.1 µg/ml, genetic background: Δrob"}, "[18]": {"conditions": "90.1 µg/ml, genetic background: ΔsoxS"}, "[19]": {"conditions": "180.2 µg/ml, genetic background: wild type"}, "[20]": {"conditions": "180.2 µg/ml, genetic background: ΔmarA"}, "[21]": {"conditions": "180.2 µg/ml, genetic background: Δrob"}, "[22]": {"conditions": "180.2 µg/ml, genetic background: ΔsoxS"}}, "note": "± gives the standard deviation of the averaged measurements.", "data": [{"molecule": "CC(=O)Oc1ccccc1C(=O)O", "note": "[Acetylsalicylic acid]", "values": [{"measurement": "promoter activity interaction Z-score", "setting": "[1]; [7]", "result": "-0.0985 ± 0.4"}, {"measurement": "promoter activity interaction Z-score", "setting": "[1]; [8]", "result": "-0.517 ± 0.098"}, {"measurement": "promoter activity interaction Z-score", "setting": "[1]; [9]", "result": "-0.0077 ± 0.088"}, {"measurement": "promoter activity interaction Z-score", "setting": "[1]; [10]", "result": "-0.0154 ± 0.64"}, {"measurement": "promoter activity interaction Z-score", "setting": "[1]; [11]", "result": "-0.074 ± 0.32"}, {"measurement": "promoter activity interaction Z-score", "setting": "[1]; [12]", "result": "0.0467 ± 0.55"}, {"measurement": "promoter activity interaction Z-score", "setting": "[1]; [13]", "result": "0.166 ± 0.1"}, {"measurement": "promoter activity interaction Z-score", "setting": "[1]; [14]", "result": "0.231 ± 0.27"}, {"measurement": "promoter activity interaction Z-score", "setting": "[1]; [15]", "result": "-0.285 ± 0.52"}, {"measurement": "promoter activity interaction Z-score", "setting": "[1]; [16]", "result": "-0.333 ± 1.1"}, {"measurement": "promoter activity interaction Z-score", "setting": "[1]; [17]", "result": "-0.137 ± 0.07"}, {"measurement": "promoter activity interaction Z-score", "setting": "[1]; [18]", "result": "0.467 ± 0.76"}, {"measurement": "promoter activity interaction Z-score", "setting": "[1]; [19]", "result": "0.092 ± 0.075"}, {"measurement": "promoter activity interaction Z-score", "setting": "[1]; [20]", "result": "-0.505 ± 0.22"}, {"measurement": "promoter activity interaction Z-score", "setting": "[1]; [21]", "result": "0.377 ± 0.044"}, {"measurement": "promoter activity interaction Z-score", "setting": "[1]; [22]", "result": "1.71 ± 1.2"}, {"measurement": "promoter activity interaction Z-score", "setting": "[2]; [7]", "result": "0.2 ± 0.11"}, {"measurement": "promoter activity interaction Z-score", "setting": "[2]; [8]", "result": "0.0379 ± 0.26"}, {"measurement": "promoter activity interaction Z-score", "setting": "[2]; [9]", "result": "0.404 ± 0.28"}, {"measurement": "promoter activity interaction Z-score", "setting": "[2]; [10]", "result": "0.0828 ± 0.038"}, {"measurement": "promoter activity interaction Z-score", "setting": "[2]; [11]", "result": "0.294 ± 0.19"}, {"measurement": "promoter activity interaction Z-score", "setting": "[2]; [12]", "result": "0.0785 ± 0.071"}, {"measurement": "promoter activity interaction Z-score", "setting": "[2]; [13]", "result": "0.518 ± 0.31"}, {"measurement": "promoter activity interaction Z-score", "setting": "[2]; [14]", "result": "0.285 ± 0.12"}, {"measurement": "promoter activity interaction Z-score", "setting": "[2]; [15]", "result": "0.237 ± 0.08"}, {"measurement": "promoter activity interaction Z-score", "setting": "[2]; [16]", "result": "0.0592 ± 0.067"}, {"measurement": "promoter activity interaction Z-score", "setting": "[2]; [17]", "result": "1.19 ± 0.68"}, {"measurement": "promoter activity interaction Z-score", "setting": "[2]; [18]", "result": "0.855 ± 0.27"}, {"measurement": "promoter activity interaction Z-score", "setting": "[2]; [19]", "result": "1.38 ± 0.096"}, {"measurement": "promoter activity interaction Z-score", "setting": "[2]; [20]", "result": "0.189 ± 0.12"}, {"measurement": "promoter activity interaction Z-score", "setting": "[2]; [21]", "result": "2.72 ± 0.048"}, {"measurement": "promoter activity interaction Z-score", "setting": "[2]; [22]", "result": "2.65 ± 0.019"}, {"measurement": "promoter activity interaction Z-score", "setting": "[3]; [7]", "result": "0.15 ± 0.52"}, {"measurement": "promoter activity interaction Z-score", "setting": "[3]; [8]", "result": "-0.0334 ± 0.0097"}, {"measurement": "promoter activity interaction Z-score", "setting": "[3]; [9]", "result": "-0.332 ± 0.11"}, {"measurement": "promoter activity interaction Z-score", "setting": "[3]; [10]", "result": "-0.533 ± 0.19"}, {"measurement": "promoter activity interaction Z-score", "setting": "[3]; [11]", "result": "0.0711 ± 0.62"}, {"measurement": "promoter activity interaction Z-score", "setting": "[3]; [12]", "result": "-0.0561 ± 0.37"}, {"measurement": "promoter activity interaction Z-score", "setting": "[3]; [13]", "result": "-0.229 ± 0.49"}, {"measurement": "promoter activity interaction Z-score", "setting": "[3]; [14]", "result": "-0.162 ± 0.16"}, {"measurement": "promoter activity interaction Z-score", "setting": "[3]; [15]", "result": "-0.597 ± 0.69"}, {"measurement": "promoter activity interaction Z-score", "setting": "[3]; [16]", "result": "-0.411 ± 0.14"}, {"measurement": "promoter activity interaction Z-score", "setting": "[3]; [17]", "result": "-0.956 ± 0.38"}, {"measurement": "promoter activity interaction Z-score", "setting": "[3]; [18]", "result": "0.0662 ± 0.72"}, {"measurement": "promoter activity interaction Z-score", "setting": "[3]; [19]", "result": "-0.594 ± 0.36"}, {"measurement": "promoter activity interaction Z-score", "setting": "[3]; [20]", "result": "-0.771 ± 0.14"}, {"measurement": "promoter activity interaction Z-score", "setting": "[3]; [21]", "result": "-0.628 ± 0.52"}, {"measurement": "promoter activity interaction Z-score", "setting": "[3]; [22]", "result": "-0.165 ± 0.36"}, {"measurement": "promoter activity interaction Z-score", "setting": "[4]; [7]", "result": "0.17 ± 0.36"}, {"measurement": "promoter activity interaction Z-score", "setting": "[4]; [8]", "result": "-0.635 ± 0.24"}, {"measurement": "promoter activity interaction Z-score", "setting": "[4]; [9]", "result": "0.299 ± 0.26"}, {"measurement": "promoter activity interaction Z-score", "setting": "[4]; [10]", "result": "-0.394 ± 1.1"}, {"measurement": "promoter activity interaction Z-score", "setting": "[4]; [11]", "result": "0.406 ± 0.86"}, {"measurement": "promoter activity interaction Z-score", "setting": "[4]; [12]", "result": "0.328 ± 0.074"}, {"measurement": "promoter activity interaction Z-score", "setting": "[4]; [13]", "result": "0.109 ± 1.1"}, {"measurement": "promoter activity interaction Z-score", "setting": "[4]; [14]", "result": "0.454 ± 0.65"}, {"measurement": "promoter activity interaction Z-score", "setting": "[4]; [15]", "result": "-0.235 ± 0.3"}, {"measurement": "promoter activity interaction Z-score", "setting": "[4]; [16]", "result": "0.332 ± 0.19"}, {"measurement": "promoter activity interaction Z-score", "setting": "[4]; [17]", "result": "-0.142 ± 0.65"}, {"measurement": "promoter activity interaction Z-score", "setting": "[4]; [18]", "result": "0.2 ± 0.77"}, {"measurement": "promoter activity interaction Z-score", "setting": "[4]; [19]", "result": "-0.797 ± 0.23"}, {"measurement": "promoter activity interaction Z-score", "setting": "[4]; [20]", "result": "-0.595 ± 0.25"}, {"measurement": "promoter activity interaction Z-score", "setting": "[4]; [21]", "result": "-0.635 ± 0.52"}, {"measurement": "promoter activity interaction Z-score", "setting": "[4]; [22]", "result": "-0.507 ± 0.57"}, {"measurement": "promoter activity interaction Z-score", "setting": "[5]; [7]", "result": "0.245 ± 0.03"}, {"measurement": "promoter activity interaction Z-score", "setting": "[5]; [8]", "result": "0.396 ± 0.012"}, {"measurement": "promoter activity interaction Z-score", "setting": "[5]; [9]", "result": "0.336 ± 0.03"}, {"measurement": "promoter activity interaction Z-score", "setting": "[5]; [10]", "result": "0.386 ± 0.52"}, {"measurement": "promoter activity interaction Z-score", "setting": "[5]; [11]", "result": "0.214 ± 0.2"}, {"measurement": "promoter activity interaction Z-score", "setting": "[5]; [12]", "result": "0.405 ± 0.076"}, {"measurement": "promoter activity interaction Z-score", "setting": "[5]; [13]", "result": "0.388 ± 0.19"}, {"measurement": "promoter activity interaction Z-score", "setting": "[5]; [14]", "result": "0.494 ± 0.84"}, {"measurement": "promoter activity interaction Z-score", "setting": "[5]; [15]", "result": "0.119 ± 0.042"}, {"measurement": "promoter activity interaction Z-score", "setting": "[5]; [16]", "result": "0.218 ± 0.23"}, {"measurement": "promoter activity interaction Z-score", "setting": "[5]; [17]", "result": "0.406 ± 0.2"}, {"measurement": "promoter activity interaction Z-score", "setting": "[5]; [18]", "result": "0.157 ± 0.64"}, {"measurement": "promoter activity interaction Z-score", "setting": "[5]; [19]", "result": "0.054 ± 0.12"}, {"measurement": "promoter activity interaction Z-score", "setting": "[5]; [20]", "result": "0.327 ± 0.073"}, {"measurement": "promoter activity interaction Z-score", "setting": "[5]; [21]", "result": "0.525 ± 0.097"}, {"measurement": "promoter activity interaction Z-score", "setting": "[5]; [22]", "result": "0.502 ± 1.1"}, {"measurement": "promoter activity interaction Z-score", "setting": "[6]; [7]", "result": "0.458 ± 0.6"}, {"measurement": "promoter activity interaction Z-score", "setting": "[6]; [8]", "result": "-1.26 ± 1.6"}, {"measurement": "promoter activity interaction Z-score", "setting": "[6]; [9]", "result": "-0.642 ± 0.11"}, {"measurement": "promoter activity interaction Z-score", "setting": "[6]; [10]", "result": "0.238 ± 0.11"}, {"measurement": "promoter activity interaction Z-score", "setting": "[6]; [11]", "result": "0.0937 ± 0.17"}, {"measurement": "promoter activity interaction Z-score", "setting": "[6]; [12]", "result": "0.783 ± 0.48"}, {"measurement": "promoter activity interaction Z-score", "setting": "[6]; [13]", "result": "0.602 ± 0.1"}, {"measurement": "promoter activity interaction Z-score", "setting": "[6]; [14]", "result": "0.898 ± 0.65"}, {"measurement": "promoter activity interaction Z-score", "setting": "[6]; [15]", "result": "0.202 ± 0.78"}, {"measurement": "promoter activity interaction Z-score", "setting": "[6]; [16]", "result": "1.21 ± 0.39"}, {"measurement": "promoter activity interaction Z-score", "setting": "[6]; [17]", "result": "1.08 ± 0.51"}, {"measurement": "promoter activity interaction Z-score", "setting": "[6]; [18]", "result": "1.29 ± 0.033"}, {"measurement": "promoter activity interaction Z-score", "setting": "[6]; [19]", "result": "-0.456 ± 0.15"}, {"measurement": "promoter activity interaction Z-score", "setting": "[6]; [20]", "result": "-0.659 ± 0.06"}, {"measurement": "promoter activity interaction Z-score", "setting": "[6]; [21]", "result": "1.91 ± 0.78"}, {"measurement": "promoter activity interaction Z-score", "setting": "[6]; [22]", "result": "2.01 ± 0.4"}]}]}
